Measurements published in paper PMC5540273 (PLoS ONE, 2017).
Like-named read-outs stand apart in the source and are kept apart here.

Experiments:
[1] = tested on: CDK4-cyclinD1; details: n = 1
[2] = tested on: CDK4-cyclinD3; details: n = 1
[3] = tested on: CDK4; details: n = 1
[4] = tested on: CDK5; details: concentration: 1 μM, replicates: in singlicate; n = 1
[5] = tested on: CDK7; details: concentration: 1 μM, replicates: in singlicate; n = 1
[6] = tested on: CDK8; details: concentration: 1 μM, replicates: in singlicate; n = 1
[7] = tested on: CDK9; details: concentration: 1 μM, replicates: in singlicate; n = 1
[8] = tested on: CDKL1; details: concentration: 1 μM, replicates: in singlicate; n = 1
[9] = tested on: CDKL2; details: concentration: 1 μM, replicates: in singlicate; n = 1
[10] = tested on: CDKL3; details: concentration: 1 μM, replicates: in singlicate; n = 1
[11] = tested on: CDKL5; details: concentration: 1 μM, replicates: in singlicate; n = 1
[12] = tested on: CHEK1; details: concentration: 1 μM, replicates: in singlicate; n = 1
[13] = tested on: CHEK2; details: concentration: 1 μM, replicates: in singlicate; n = 1
[14] = tested on: CIT; details: concentration: 1 μM, replicates: in singlicate; n = 1
[15] = tested on: CLK1; details: concentration: 1 μM, replicates: in singlicate; n = 1
[16] = tested on: CLK2; details: concentration: 1 μM, replicates: in singlicate; n = 1
[17] = tested on: CLK3; details: concentration: 1 μM, replicates: in singlicate; n = 1
[18] = tested on: CLK4; details: concentration: 1 μM, replicates: in singlicate; n = 1
[19] = tested on: CSF1R-autoinhibited; details: concentration: 1 μM, replicates: in singlicate; n = 1
[20] = tested on: CSF1R; details: concentration: 1 μM, replicates: in singlicate; n = 1
[21] = concentration: 1 μM, replicates: in singlicate
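Note: KINOMEscan kinase panel screen.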

## CS(=O)(=O)Cc1ccc(Nc2nccc(-c3c(-c4cccc(NC(=O)C5CCCCC5)c4)nn4ncccc34)n2)cc1 [GSK350559]
[1]; 1 µM
  %Inh: 15%
[2]; 1 µM
  %Inh: 18%
[3]; 1 µM
  %Inh: 18%

## Nc1cccc(-c2ccc3c(N)n[nH]c3c2)n1 [GSK2192730]
[1]; [21]
  %Inh: 0%
[2]; [21]
  %Inh: 0%
[3]; [21]
  %Inh: 0%
[4]
  %Inh: 0%
[5]
  %Inh: 92.8%
[6]
  %Inh: 0%
[7]
  %Inh: 16%
[8]
  %Inh: 0%
[9]
  %Inh: 13%
[10]
  %Inh: 0%
[11]
  %Inh: 4%
[12]
  %Inh: 0%
[13]
  %Inh: 13%
[14]
  %Inh: 17%
[15]
  %Inh: 28%
[16]
  %Inh: 18%
[17]
  %Inh: 0%
[18]
  %Inh: 0%
[19]
  %Inh: 0%
[20]
  %Inh: 14%

## COc1cccc(NC(=O)Nc2ccc(C)c(-c3ccc(C(=O)Nc4ccncc4)cc3)c2)c1 [GSK1398474]
[1]; [21]
  %Inh: 0%
[2]; [21]
  %Inh: 0%
[3]; [21]
  %Inh: 37%
[4]
  %Inh: 0%
[5]
  %Inh: 0%
[6]
  %Inh: 0%
[7]
  %Inh: 0%
[8]
  %Inh: 51%
[9]
  %Inh: 18%
[10]
  %Inh: 0%
[11]
  %Inh: 0%
[12]
  %Inh: 7%
[13]
  %Inh: 0%
[14]
  %Inh: 94.8%
[15]
  %Inh: 29%
[16]
  %Inh: 0%
[17]
  %Inh: 65%
[18]
  %Inh: 5%
[19]
  %Inh: 0%
[20]
  %Inh: 86%

## O=c1cc(N2CCOCC2)nc2n(Cc3ccccc3F)ccn12 [GSK2297428]
[1]; [21]
  %Inh: 0%
[2]; [21]
  %Inh: 0%
[3]; [21]
  %Inh: 0%
[4]
  %Inh: 0%
[5]
  %Inh: 0%
[6]
  %Inh: 22%
[7]
  %Inh: 0%
[8]
  %Inh: 0%
[9]
  %Inh: 13%
[10]
  %Inh: 0%
[11]
  %Inh: 0%
[12]
  %Inh: 9%
[13]
  %Inh: 0%
[14]
  %Inh: 18%
[15]
  %Inh: 36%
[16]
  %Inh: 0%
[17]
  %Inh: 22%
[18]
  %Inh: 54%
[19]
  %Inh: 7%
[20]
  %Inh: 0%

## CNC(=O)c1ccc(C)c(-n2c(C)cc(OCc3ccc(F)cc3F)c(Br)c2=O)c1
[1]; [21]
  %Inh: 0%
[2]; [21]
  %Inh: 0%
[3]; [21]
  %Inh: 0%
[4]
  %Inh: 0%
[5]
  %Inh: 4%
[6]
  %Inh: 4%
[7]
  %Inh: 0%
[8]
  %Inh: 91.9%
[9]
  %Inh: 3%
[10]
  %Inh: 25%
[11]
  %Inh: 0%
[12]
  %Inh: 0%
[13]
  %Inh: 0%
[14]
  %Inh: 0%
[15]
  %Inh: 11%
[16]
  %Inh: 0%
[17]
  %Inh: 0%
[18]
  %Inh: 0%
[19]
  %Inh: 0%
[20]
  %Inh: 0%

## Fc1ccc(-c2nc[nH]c2-c2ccncc2)cc1 [SB-217360]
[1]; [21]
  %Inh: 0%
[2]; [21]
  %Inh: 0%
[3]; [21]
  %Inh: 15%
[4]
  %Inh: 0%
[5]
  %Inh: 0%
[6]
  %Inh: 38%
[7]
  %Inh: 0%
[8]
  %Inh: 12%
[9]
  %Inh: 16%
[10]
  %Inh: 2%
[11]
  %Inh: 2%
[12]
  %Inh: 0%
[13]
  %Inh: 16%
[14]
  %Inh: 93.7%
[15]
  %Inh: 5%
[16]
  %Inh: 10%
[17]
  %Inh: 10%
[18]
  %Inh: 0%
[19]
  %Inh: 0%
[20]
  %Inh: 0%

## COc1ccc(Nc2nccc(-c3ccc(NC(=O)c4cc5cc(F)ccc5[nH]4)cc3)n2)cc1 [GSK1229496]
[1]; [21]
  %Inh: 0%
[2]; [21]
  %Inh: 0%
[3]; [21]
  %Inh: 39%
[4]
  %Inh: 0%
[5]
  %Inh: 0%
[6]
  %Inh: 20%
[7]
  %Inh: 0%
[8]
  %Inh: 0%
[9]
  %Inh: 0%
[10]
  %Inh: 0%
[11]
  %Inh: 0%
[12]
  %Inh: 100%
[13]
  %Inh: 26%
[14]
  %Inh: 0%
[15]
  %Inh: 5%
[16]
  %Inh: 0%
[17]
  %Inh: 19%
[18]
  %Inh: 18%
[19]
  %Inh: 15%
[20]
  %Inh: 0%

## CCn1c(-c2c(N)noc2C)nc2cnccc21 [SB-737856]
[1]; [21]
  %Inh: 0%
[2]; [21]
  %Inh: 9%
[3]; [21]
  %Inh: 0%
[4]
  %Inh: 8%
[5]
  %Inh: 0%
[6]
  %Inh: 0%
[7]
  %Inh: 0%
[8]
  %Inh: 17%
[9]
  %Inh: 22%
[10]
  %Inh: 0%
[11]
  %Inh: 0%
[12]
  %Inh: 0%
[13]
  %Inh: 0%
[14]
  %Inh: 22%
[15]
  %Inh: 26%
[16]
  %Inh: 0%
[17]
  %Inh: 0%
[18]
  %Inh: 13%
[19]
  %Inh: 0%
[20]
  %Inh: 14%

## Cc1ccc(NC(=O)Nc2ccccc2)cc1-c1ccc(C(=O)Nc2ccncc2)cc1 [GSK1398471]
[1]; [21]
  %Inh: 0%
[2]; [21]
  %Inh: 0%
[3]; [21]
  %Inh: 0%
[4]
  %Inh: 0%
[5]
  %Inh: 0%
[6]
  %Inh: 0%
[7]
  %Inh: 0%
[8]
  %Inh: 0%
[9]
  %Inh: 23%
[10]
  %Inh: 1%
[11]
  %Inh: 11%
[12]
  %Inh: 0%
[13]
  %Inh: 0%
[14]
  %Inh: 93%
[15]
  %Inh: 20%
[16]
  %Inh: 0%
[17]
  %Inh: 7%
[18]
  %Inh: 14%
[19]
  %Inh: 0%
[20]
  %Inh: 84%

## CCCCc1nn2ncccc2c1-c1ccnc(NC2CC2)n1 [GW684374]
[1]; [21]
  %Inh: 0%
[2]; [21]
  %Inh: 12%
[3]; [21]
  %Inh: 21%
[4]
  %Inh: 0%
[5]
  %Inh: 0%
[6]
  %Inh: 0%
[7]
  %Inh: 0%
[8]
  %Inh: 0%
[9]
  %Inh: 15%
[10]
  %Inh: 0%
[11]
  %Inh: 0%
[12]
  %Inh: 0%
[13]
  %Inh: 3%
[14]
  %Inh: 25%
[15]
  %Inh: 40%
[16]
  %Inh: 26%
[17]
  %Inh: 90.7%
[18]
  %Inh: 0%
[19]
  %Inh: 0%
[20]
  %Inh: 7%
